Inconclusive results are not listed. Entries that show only a call come without a potency. The source made the active and inactive calls. The call rests on the fitted dose curve; in most records, active means well fitted curve in the direction sought with a large enough effect; inconclusive means small, poorly fitted or top-dose-only effect, or another doubt; inactive means no such curve, though single readings can be large; an effect the other way counts as inactive or inconclusive.

Among the data in PubChem BioAssay (NCATS) are Potency and outcome values, retold here.

A short description of assay [1]: qHTS to identify inhibitors of the type 1 interferon - major histocompatibility complex class I in skeletal muscle: primary screen against the NCATS LOPAC collection (AID 1347405).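 Further: lytic HiBiT luminescence reporting HLA-B protein level.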 Put shortly:
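After 24 h at 37 C with compounds (7-point, 1:4.3 dilutions, 46 uM top final) plus 4 ng/ml IFN-beta, luminescence from lytic HiBiT detection was measured. HLA-B*08:01 in C25cl48 myoblasts carried an endogenous C-terminal HiBiT tag; medium lacked dexamethasone.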

The nature of assay [2]: qHTS to identify inhibitors of the type 1 interferon - major histocompatibility complex class I in skeletal muscle: primary screen against the NCATS Pharmaceutical Collection (AID 1347407). Further: potency means the concentration at half of the fitted maximal effect. Put shortly: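 Cells were seeded with 4 ng/ml IFN-beta, incubated 1 h, then dosed with compounds over eight 1:5 steps up to 46 uM final. After 24 h at 37 C, HiBiT lytic reagent was added and luminescence read after 10 min lysis in the dark.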

Assay [3] in a line: qHTS for inhibitors of adenylyl cyclases using a fission yeast platform: a pilot screen against the NCATS LOPAC library (AID 1347410). Put shortly: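 Growth medium went into the plates first, then compounds were pinned (final up to 57 µM), then CHP2027 yeast were added. Plates were incubated overnight (18 h) at 30C in the dark, and GFP was measured by laser scanning cytometry.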

Assay [4] concerns the target Protein phosphatase 1D (Homo sapiens) (UniProt O15297). Nature of the assay: RapidFire Mass Spectrometry qHTS Assay for Modulators of WT P53-Induced Phosphatase 1 (WIP1) (AID 1347424).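 Further: amount of dephosphorylated VEPPL-S-QETFS peptide product formed by WIP1; series mostly up to about 63 µM.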 The procedure, abridged: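 RapidFire mass spectrometry measured dephosphorylated peptide after 5 min room-temperature reaction of 2 uM VEPPL-pS-QETFS with 10 nM WIP1 (50 mM Tris-HCl pH 7.5, 30 mM MgCl2, 0.1 mM EGTA, BSA), following 1 hr compound preincubation; 1 uM isotope-labelled product standard.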

The nature of assay [5]: Validation qHTS assay for inhibitors of Activation Induced Cytidine Deaminase (AID): UDG Counterscreen signal (AID 1347427). Put shortly:
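Fluorescence at 560 nm excitation, 665 nm emission reports UDG signal after 250 mM NaOH (2x) addition and 30 min. Enzymes (AID 1 uM, UDG 2 U/mL, at 4/3x) preincubated 10 min with compound, then 4 h with 4x 250 nM DJC20/DJC23 substrate at room temperature.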

Assay [6] has as its target Single-stranded DNA cytosine deaminase (Homo sapiens) (UniProt Q9GZX7). Description: Validation qHTS assay for inhibitors of Activation Induced Cytidine Deaminase (AID): AID signal (AID 1347429). Further: potency means the concentration at half of the fitted maximal effect. The procedure, abridged: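 Compounds (final up to 114 uM) preincubated with AID plus UDG; 250 nM DJC20/DJC23 substrate mix (4x stock) added, 4 hr at room temperature, then NaOH, 30 min. Read 1 fluorescence at 540 nm excitation, 590 nm emission.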

The nature of assay [7]: qHTS to identify inhibitors of the type 1 interferon - major histocompatibility complex class I in skeletal muscle: primary screen against the NCATS Mechanism Interrogation Plate v5.0 (MIPE) Libary (AID 1347411). Further: nearly all actives have a fitted effect of over 65% in size. Further: potency means the concentration at half of the fitted maximal effect. The procedure, abridged: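 Luminescence from CRISPR HiBit-tagged endogenous HLA-B in human myoblasts reported MHC class I level after 24 h of IFN-beta (4 ng/ml) plus compound. Compounds ran as 11-point 1:3 series, top 46 uM final.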

Chain of Single-stranded DNA cytosine deaminase (Homo sapiens) (Q9GZX7 whole entry, looked up): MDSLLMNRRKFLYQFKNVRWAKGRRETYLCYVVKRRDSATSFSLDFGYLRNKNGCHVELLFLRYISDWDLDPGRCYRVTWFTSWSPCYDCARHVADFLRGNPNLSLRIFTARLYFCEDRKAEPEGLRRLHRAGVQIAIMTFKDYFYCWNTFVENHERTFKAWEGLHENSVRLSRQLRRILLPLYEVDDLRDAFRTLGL
Chain of Protein phosphatase 1D (Homo sapiens) (O15297 whole entry, looked up): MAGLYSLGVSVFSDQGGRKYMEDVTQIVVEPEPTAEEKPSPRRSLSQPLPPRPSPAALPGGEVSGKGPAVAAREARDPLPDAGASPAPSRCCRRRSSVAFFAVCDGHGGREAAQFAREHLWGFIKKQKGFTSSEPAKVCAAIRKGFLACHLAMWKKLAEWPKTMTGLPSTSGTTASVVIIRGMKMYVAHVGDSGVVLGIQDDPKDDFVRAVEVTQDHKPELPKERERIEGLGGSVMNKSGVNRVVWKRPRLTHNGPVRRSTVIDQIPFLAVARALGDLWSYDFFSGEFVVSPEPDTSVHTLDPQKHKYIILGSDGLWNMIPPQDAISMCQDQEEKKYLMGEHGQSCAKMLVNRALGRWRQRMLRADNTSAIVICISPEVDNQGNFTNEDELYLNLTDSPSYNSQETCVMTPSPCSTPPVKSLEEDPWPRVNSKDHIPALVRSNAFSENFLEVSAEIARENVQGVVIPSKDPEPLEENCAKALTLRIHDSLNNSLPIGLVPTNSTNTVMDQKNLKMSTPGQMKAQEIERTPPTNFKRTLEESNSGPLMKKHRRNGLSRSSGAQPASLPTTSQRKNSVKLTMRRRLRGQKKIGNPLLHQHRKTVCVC

With `NCCS`, the Potency entry in assay [1], in assay [2] and in assay [6] was “inactive” each time. The outcome in assay [3], in assay [4] and in assay [5] was inactive.
Take `O=C(CCCCCCC(=O)Nc1ccccc1)NO`: the Potency in assay [2] is 4.19 µM (active); in assay [7], 1.47 µM (active). Further, the result in assay [4] was inactive.
In the case of `CC(C)NCC(O)COc1cccc2[nH]ccc12` (centres undefined), the Potency entry in assay [1], in assay [2] and in assay [6] was “inactive” in each case. Also, the compound was classed as inactive in assay [3], in assay [4] and in assay [5].
As to `COc1cccc(-c2cc(=O)c3ccccc3o2)c1N`, the Potency entry in assay [1], in assay [7] and in assay [6] was “inactive” throughout. Further, the call in assay [3] and in assay [5] was inactive.
On to `CCN1CCC[C@H]1CNC(=O)c1cc(S(N)(=O)=O)ccc1OC`, for which the Potency entry in assay [1], in assay [2] and in assay [6] was “inactive” throughout. Also, the outcome in assay [3], in assay [4] and in assay [5] was inactive.
As for `COC1CCC(N(C(=O)C2CCC(C)CC2)c2cc(C3=CCCCC3)sc2C(=O)O)CC1` (centres undefined), the Potency result in assay [7] was “inactive”.
For the compound `C[C@@H](O)[C@H]1C(=O)N2C(C(=O)O)=C(S[C@@H]3CN[C@H](C(=O)N(C)C)C3)[C@H](C)[C@H]12`, the Potency result in assay [2] is “inactive”. For the same compound, the result in assay [4] was inactive.
Regarding `CCCCCCCCCCCC1=C(O)C(=O)C=C(O)C1=O`, the Potency result in assay [7] was “inactive”.
For `O=C1C(Cl)=C(NCCN2CCOCC2)C(=O)c2ncccc21`, the Potency in assay [7] is 2.94 µM (active).
Still for that read-out and setting: the same measure for `CC(C)C(C)C=CC(C)C1CCC2C3=CC=C4CC(O)CCC4(C)C3CCC21C` (centres undefined): “inactive”; for `Cc1cnc(C(=O)O)c[n+]1[O-]`: “inactive”.
With `COC[C@@H](c1ccc(C(F)(F)F)cc1)N1CCN(C2(C)CCN(C(=O)c3c(C)ncnc3C)CC2)C[C@H]1C`, in assay [2], the Potency entry was “inactive”. In addition, the result in assay [4] was inactive.
As for `Clc1ccc(C(c2ccc(Cl)cc2)n2cc[n+](CC(OCc3ccc(Cl)cc3Cl)c3ccc(Cl)cc3Cl)c2)cc1` (centres undefined), the compound was classed as inactive in assay [3] and in assay [5]. Besides, the Potency in assay [7] is 16.5 µM (active). The Potency entry in assay [6] was “inactive”.
Regarding `CC(C)(C)Cn1c(N)nc2ccc(-c3[nH]c(C(C)(C)C)nc3-c3ccc(F)cc3)nc21`, the Potency result in assay [7] was “inactive”.
With `O=C(O)c1cc(-c2ccccc2)nc2ccccc12`, the Potency result in assay [2] was “inactive”. For the same compound, the compound was classed as inactive in assay [4].
`Cc1c(NC(=O)c2ccc(C(C)(C)C)cc2)cccc1-c1cn(C)c(=O)c(Nc2ccc(C(=O)N3CCOCC3)cc2)n1`: the Potency entry in assay [7] is “inactive”.
Take `Nc1ncnc2ccccc12`: the Potency entry in assay [7] was “inactive”.
Take `OC[C@@H](O)[C@H](O)[C@H](O)[C@@H](O)CO`: in assay [2], the Potency entry is “inactive”. Moreover, the call in assay [4] was inactive.
Take `Cc1ccc(C(C)(O)c2nc3ccccc3s2)c(C)c1` (centres undefined): the Potency result in assay [7] was “inactive”.
As to `N#C[C@H]1C[C@H]2C[C@@H]2N1C(=O)[C@@H](N)C12CC3CC(CC(O)(C3)C1)C2`, in assay [2], the Potency entry is “inactive”. In assay [4], the result was inactive.
As to `COc1ccc(C2CC(c3ccccc3)=NN2c2ccc(S(N)(=O)=O)cc2)cc1` (centres undefined), the Potency entry in assay [7] is “inactive”.
In the case of `COc1cc(N2CCC(N3CCN(C)CC3)CC2)ccc1Nc1ncc(Cl)c(Nc2ccccc2S(=O)(=O)C(C)C)n1`, in assay [7], the Potency is 18.6 µM (active).
On the same count and under the same terms, to `c1cc(-c2sc(-c3ccncc3)c(-c3ccncc3)c2-c2ccncc2)ccn1` belongs “inactive”.
With `CN1C[C@H]2c3ccccc3Oc3ccc(Cl)cc3[C@@H]2C1`, the Potency entry in assay [2] was “inactive”. Further, the call in assay [4] was inactive.
As for `CN1CCN(CCOc2cc(OC3CCOCC3)c3c(Nc4c(Cl)ccc5c4OCO5)ncnc3c2)CC1`, the Potency in assay [7] is 29.4 µM (active).
With `CC1(C)CCC2=C(O1)c1ccccc1C(=O)C2=O`, the compound was classed as inactive in assay [3]. Also, in assay [6], the Potency was 7.08 µM (active).
Take `COc1ccc(-c2nc(N3CCOCC3)c3sc(CN(C)c4ncc(C(=O)NO)cn4)cc3n2)cn1`: in assay [7], the Potency was 0.033 µM (active).
Still for that read-out and setting: to `C=C1C(=O)OC(CCCCCCCC)C1C(=O)O` (centres undefined) belongs 18.6 µM (active); to `COc1cc(N2CCC(N3CCN(C)CC3)CC2)ccc1Nc1ncnc(Nc2ccccc2S(=O)(=O)C(C)C)n1`, 4.15 µM (active).
As for `CC(C)[C@H](CO)Nc1nc(Nc2ccc(C(=O)O)c(Cl)c2)c2ncn(C(C)C)c2n1`, in assay [7], the Potency entry was “inactive”.
For `CCCNC(=O)NS(=O)(=O)c1ccc(Cl)cc1`, the outcome in assay [3], in assay [4] and in assay [5] was inactive. Further, the Potency result in assay [6] is “inactive”.
As to `NC(N)=Nc1nc(CSCC/C(N)=N/S(N)(=O)=O)cs1`, the result in assay [3], in assay [4] and in assay [5] was inactive. For the same compound, the Potency entry in assay [6] was “inactive”.
As to `CC(C)(C)c1ccc(C(O)CCCN2CCC(C(O)(c3ccccc3)c3ccccc3)CC2)cc1` (centres undefined), the result in assay [3], in assay [4] and in assay [5] was inactive. Besides, in assay [6], the Potency result was “inactive”.
In the case of `N#Cc1ccc(NC(=O)Nc2ccccc2Br)c2n[nH]nc12`, the Potency entry in assay [7] was “inactive”.
As for `CC/C(=C(\c1ccccc1)c1ccc(OCCN(C)C)cc1)c1ccccc1`, the result in assay [3], in assay [4] and in assay [5] was inactive. Besides, in assay [7], the Potency was 30.1 µM (active). Besides, the Potency result in assay [6] was “inactive”.
Consider `O=c1cc(-c2ccc(O)cc2)oc2cc(O)cc(O)c12`, for which the call in assay [3] and in assay [5] was inactive. In addition, the Potency entry in assay [6] was “inactive”.
`CC(C)(C)COc1ccc(-n2cc(C(=O)O)cn2)cc1C#N`: the Potency result in assay [7] was “inactive”.
On to `CCN(CC)CCNC(=O)c1ccc(N)cc1`, for which the result in assay [3] and in assay [4] was inactive.
Consider `CCCCCN(C)CCC(O)(P(=O)(O)O)P(=O)(O)O`, for which the compound was called inactive in assay [5]. For the same compound, the Potency entry in assay [6] was “inactive”.
In the case of `CC(C)OC(=O)C(C)(C)Oc1ccc(C(=O)c2ccc(Cl)cc2)cc1`, the compound was called inactive in assay [5]. Also, the Potency result in assay [6] is “inactive”.
